# Assay results from PMC7862700, “An all-to-all approach to the identification of sequence-specific readers for epigenetic DNA modifications on cytosine”.
# Columns and labels:
# Test in all cases: DAPPL (digital affinity profiling via proximity ligation, sequencing); 10 mM Tris-HCl pH 7.5, 50 mM NaCl, 1 mM DTT, 4% glycerol, room temperature, 30 min; GST-TFs on glutathione beads, 16-mer random dsDNA library, 0.1% formaldehyde crosslink after washing; high values mean tight binding
# ELK1 = molecular target: T1, ELK1 (Homo sapiens, UniProt P19419 1-428); conditions: protein: recombinant; tags: N-terminal GST; dsDNA, one strand shown
# T1 sequence: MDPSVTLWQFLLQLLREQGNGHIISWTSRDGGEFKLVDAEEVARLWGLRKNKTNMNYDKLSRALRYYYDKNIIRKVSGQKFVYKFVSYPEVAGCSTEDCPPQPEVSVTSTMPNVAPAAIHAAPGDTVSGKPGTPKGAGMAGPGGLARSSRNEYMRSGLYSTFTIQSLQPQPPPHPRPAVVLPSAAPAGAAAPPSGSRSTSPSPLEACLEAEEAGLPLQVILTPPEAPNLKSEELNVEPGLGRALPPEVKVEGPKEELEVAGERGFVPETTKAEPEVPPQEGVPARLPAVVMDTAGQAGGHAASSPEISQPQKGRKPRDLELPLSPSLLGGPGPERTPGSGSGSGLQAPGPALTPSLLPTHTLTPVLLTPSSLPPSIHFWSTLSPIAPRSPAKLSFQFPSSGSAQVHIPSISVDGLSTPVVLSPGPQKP
# Method in brief: (§1)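 Binding signal is each hexamer's read frequency for a factor divided by its frequency in the tag-only sample. The factors were GST-fused human transcription factors from yeast, captured on glutathione beads, DNA-barcoded and pooled with that sample. Pools were incubated with 200 nmole of a random double-stranded 16-mer DNA library in Tris/NaCl/DTT/glycerol buffer at room temperature for 30 min, then washed, crosslinked with 0.1% formaldehyde, proximity-ligated with BsaI/T4 ligase (1 h, 37 °C), PCR-amplified and sequenced on an Illumina NextSeq500.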
# GABPA = molecular target: T2, GABPA (Homo sapiens, UniProt Q06546 1-454); conditions: protein: recombinant; tags: N-terminal GST; dsDNA, one strand shown
# T2 sequence: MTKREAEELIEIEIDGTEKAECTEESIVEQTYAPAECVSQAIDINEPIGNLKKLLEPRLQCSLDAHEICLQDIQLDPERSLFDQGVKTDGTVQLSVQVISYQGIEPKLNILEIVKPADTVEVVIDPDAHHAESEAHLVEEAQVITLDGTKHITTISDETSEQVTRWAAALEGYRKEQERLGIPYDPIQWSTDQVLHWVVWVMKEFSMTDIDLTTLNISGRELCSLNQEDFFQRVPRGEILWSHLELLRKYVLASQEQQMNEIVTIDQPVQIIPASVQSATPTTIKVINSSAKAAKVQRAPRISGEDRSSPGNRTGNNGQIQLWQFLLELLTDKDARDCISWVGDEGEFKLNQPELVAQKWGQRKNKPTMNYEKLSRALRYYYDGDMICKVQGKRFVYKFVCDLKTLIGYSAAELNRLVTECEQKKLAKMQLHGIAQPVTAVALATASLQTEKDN
# Method in brief: as §1
# ELF1 = ELF1 (Homo sapiens, UniProt P32519 1-619); conditions: protein: recombinant; tags: N-terminal GST; dsDNA, one strand shown
# Method in brief: as §1
# EHF = molecular target: T3, EHF (Homo sapiens, UniProt Q9NZC4 1-300); conditions: protein: recombinant; tags: N-terminal GST; dsDNA, one strand shown
# T3 sequence: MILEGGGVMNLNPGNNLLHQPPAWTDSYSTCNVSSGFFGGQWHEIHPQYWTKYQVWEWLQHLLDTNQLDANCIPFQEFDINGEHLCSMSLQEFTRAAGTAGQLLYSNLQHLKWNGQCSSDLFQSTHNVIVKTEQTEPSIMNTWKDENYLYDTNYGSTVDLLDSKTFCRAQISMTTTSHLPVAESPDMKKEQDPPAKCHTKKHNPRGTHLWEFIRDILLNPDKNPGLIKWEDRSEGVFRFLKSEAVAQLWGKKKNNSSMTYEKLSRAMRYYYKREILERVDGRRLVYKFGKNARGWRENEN
# Method in brief: as §1
# SPIB = SPIB (Homo sapiens, UniProt Q01892 1-262); conditions: protein: recombinant; tags: N-terminal GST; dsDNA, one strand shown
# Method in brief: as §1
# ELK3 = molecular target: T4, ELK3 (Homo sapiens, UniProt P41970 1-407); conditions: protein: recombinant; tags: N-terminal GST; dsDNA, one strand shown
# T4 sequence: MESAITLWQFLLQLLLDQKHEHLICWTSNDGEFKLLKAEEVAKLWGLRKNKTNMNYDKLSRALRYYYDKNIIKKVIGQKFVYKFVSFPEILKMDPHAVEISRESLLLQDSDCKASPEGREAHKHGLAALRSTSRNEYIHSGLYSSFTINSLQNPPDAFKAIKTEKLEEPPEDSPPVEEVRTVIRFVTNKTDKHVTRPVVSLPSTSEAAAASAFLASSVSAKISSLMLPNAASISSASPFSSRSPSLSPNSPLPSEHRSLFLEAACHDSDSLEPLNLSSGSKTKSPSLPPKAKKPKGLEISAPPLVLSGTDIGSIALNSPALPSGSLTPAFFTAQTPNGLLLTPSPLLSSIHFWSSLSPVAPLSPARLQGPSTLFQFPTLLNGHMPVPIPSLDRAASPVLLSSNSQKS
# Method in brief: as §1
# HSF1 = HSF1 (Homo sapiens, UniProt Q00613 1-529); conditions: protein: recombinant; tags: N-terminal GST; chain copies: 3; dsDNA, one strand shown
# Method in brief: as §1
# SPIC = molecular target: T5, SPIC (Homo sapiens, UniProt Q8N5J4 1-248); conditions: protein: recombinant; tags: N-terminal GST; dsDNA, one strand shown
# T5 sequence: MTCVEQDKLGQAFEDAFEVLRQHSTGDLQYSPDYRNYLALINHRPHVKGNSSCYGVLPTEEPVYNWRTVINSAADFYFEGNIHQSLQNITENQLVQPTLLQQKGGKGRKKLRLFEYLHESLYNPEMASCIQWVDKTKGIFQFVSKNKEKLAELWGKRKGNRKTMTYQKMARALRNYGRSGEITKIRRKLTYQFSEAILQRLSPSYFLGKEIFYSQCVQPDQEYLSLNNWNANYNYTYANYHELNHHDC
# Method in brief: as §1
# ELF4 = ELF4 (Homo sapiens, UniProt Q99607 1-663); conditions: protein: recombinant; tags: N-terminal GST; dsDNA, one strand shown
# Method in brief: as §1
# ELF3 = molecular target: T6, ELF3 (Homo sapiens, UniProt P78545 1-371); conditions: protein: recombinant; tags: N-terminal GST; dsDNA, one strand shown
# T6 sequence: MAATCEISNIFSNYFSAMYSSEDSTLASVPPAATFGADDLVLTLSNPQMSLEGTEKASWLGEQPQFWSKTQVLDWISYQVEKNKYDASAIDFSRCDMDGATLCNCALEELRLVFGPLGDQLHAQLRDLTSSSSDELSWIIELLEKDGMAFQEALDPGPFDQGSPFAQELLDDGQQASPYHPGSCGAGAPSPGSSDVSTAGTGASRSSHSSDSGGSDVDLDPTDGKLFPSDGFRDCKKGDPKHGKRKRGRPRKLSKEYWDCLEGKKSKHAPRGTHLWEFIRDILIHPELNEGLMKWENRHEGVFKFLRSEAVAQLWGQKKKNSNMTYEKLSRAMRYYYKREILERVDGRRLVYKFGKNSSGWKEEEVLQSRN
# Method in brief: as §1
# ERF = molecular target: T7, ERF (Homo sapiens, UniProt P50548 1-548); conditions: protein: recombinant; tags: N-terminal GST; dsDNA, one strand shown
# T7 sequence: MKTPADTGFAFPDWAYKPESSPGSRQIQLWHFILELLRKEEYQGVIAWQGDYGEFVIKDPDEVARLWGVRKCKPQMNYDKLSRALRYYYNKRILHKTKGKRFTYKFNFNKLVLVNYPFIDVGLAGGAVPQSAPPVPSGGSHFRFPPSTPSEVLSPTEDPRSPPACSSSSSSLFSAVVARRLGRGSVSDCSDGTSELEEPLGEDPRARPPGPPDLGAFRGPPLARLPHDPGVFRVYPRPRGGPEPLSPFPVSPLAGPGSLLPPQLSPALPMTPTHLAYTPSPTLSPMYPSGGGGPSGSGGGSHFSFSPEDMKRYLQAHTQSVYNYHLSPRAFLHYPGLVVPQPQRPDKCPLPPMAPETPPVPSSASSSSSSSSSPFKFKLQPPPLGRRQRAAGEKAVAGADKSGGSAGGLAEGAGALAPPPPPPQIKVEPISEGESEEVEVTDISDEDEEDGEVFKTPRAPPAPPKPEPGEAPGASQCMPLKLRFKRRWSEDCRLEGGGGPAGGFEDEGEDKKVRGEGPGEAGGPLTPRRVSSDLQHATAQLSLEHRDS
# Method in brief: as §1
# ETS2 = molecular target: T8, ETS2 (Homo sapiens, UniProt P15036 1-469); conditions: protein: recombinant; tags: N-terminal GST; dsDNA, one strand shown
# T8 sequence: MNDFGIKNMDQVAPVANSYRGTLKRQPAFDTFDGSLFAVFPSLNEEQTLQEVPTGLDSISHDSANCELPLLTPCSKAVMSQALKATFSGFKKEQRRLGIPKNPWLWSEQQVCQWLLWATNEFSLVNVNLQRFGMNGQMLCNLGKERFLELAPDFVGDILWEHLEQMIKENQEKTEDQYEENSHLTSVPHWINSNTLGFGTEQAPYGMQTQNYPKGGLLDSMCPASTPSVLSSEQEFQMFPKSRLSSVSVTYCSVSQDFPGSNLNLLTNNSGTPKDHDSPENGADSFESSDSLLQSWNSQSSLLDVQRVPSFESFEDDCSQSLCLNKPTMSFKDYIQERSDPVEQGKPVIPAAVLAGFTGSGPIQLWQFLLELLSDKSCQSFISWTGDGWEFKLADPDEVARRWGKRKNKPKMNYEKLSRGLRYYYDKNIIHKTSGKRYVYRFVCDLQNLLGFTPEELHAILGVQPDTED
# Method in brief: as §1
# SPIB, sequence (Q01892 whole entry): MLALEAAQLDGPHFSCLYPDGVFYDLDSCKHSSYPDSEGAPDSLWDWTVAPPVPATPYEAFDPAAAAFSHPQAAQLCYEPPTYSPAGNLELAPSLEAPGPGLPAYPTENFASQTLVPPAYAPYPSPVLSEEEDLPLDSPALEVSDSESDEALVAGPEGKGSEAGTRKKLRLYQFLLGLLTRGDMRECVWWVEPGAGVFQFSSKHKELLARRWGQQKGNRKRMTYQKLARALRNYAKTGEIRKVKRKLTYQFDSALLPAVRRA
# HSF1, sequence (Q00613 whole entry): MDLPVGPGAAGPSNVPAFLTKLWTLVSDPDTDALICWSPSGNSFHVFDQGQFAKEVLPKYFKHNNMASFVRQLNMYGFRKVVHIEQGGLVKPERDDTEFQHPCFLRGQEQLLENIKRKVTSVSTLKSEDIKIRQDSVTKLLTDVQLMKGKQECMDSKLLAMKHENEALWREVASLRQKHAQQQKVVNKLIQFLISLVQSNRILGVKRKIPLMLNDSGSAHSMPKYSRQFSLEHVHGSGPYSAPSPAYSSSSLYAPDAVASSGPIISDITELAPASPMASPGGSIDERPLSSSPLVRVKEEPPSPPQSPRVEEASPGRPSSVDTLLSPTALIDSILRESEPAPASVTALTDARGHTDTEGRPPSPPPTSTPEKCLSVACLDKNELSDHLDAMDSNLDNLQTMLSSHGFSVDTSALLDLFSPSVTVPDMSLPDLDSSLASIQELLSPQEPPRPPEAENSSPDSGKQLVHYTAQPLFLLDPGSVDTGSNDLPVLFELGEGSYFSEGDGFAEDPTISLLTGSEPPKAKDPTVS
# ELF1, sequence (P32519 whole entry): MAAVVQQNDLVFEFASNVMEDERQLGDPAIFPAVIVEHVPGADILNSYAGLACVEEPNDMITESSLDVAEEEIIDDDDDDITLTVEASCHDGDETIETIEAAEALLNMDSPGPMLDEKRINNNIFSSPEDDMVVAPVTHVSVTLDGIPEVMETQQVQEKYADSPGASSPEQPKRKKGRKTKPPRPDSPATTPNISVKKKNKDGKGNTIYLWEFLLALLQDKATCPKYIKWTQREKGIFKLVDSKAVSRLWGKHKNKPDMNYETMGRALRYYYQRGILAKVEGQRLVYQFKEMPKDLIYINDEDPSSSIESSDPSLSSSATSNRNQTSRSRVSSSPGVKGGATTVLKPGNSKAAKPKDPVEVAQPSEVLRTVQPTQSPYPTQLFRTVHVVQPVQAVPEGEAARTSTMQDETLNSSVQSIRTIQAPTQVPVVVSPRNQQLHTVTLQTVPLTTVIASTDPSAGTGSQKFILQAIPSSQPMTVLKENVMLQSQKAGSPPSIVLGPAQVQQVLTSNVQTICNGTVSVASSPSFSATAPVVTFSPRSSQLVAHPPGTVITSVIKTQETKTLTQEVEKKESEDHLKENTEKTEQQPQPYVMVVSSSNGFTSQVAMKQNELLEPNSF
# ELF4, sequence (Q99607 whole entry): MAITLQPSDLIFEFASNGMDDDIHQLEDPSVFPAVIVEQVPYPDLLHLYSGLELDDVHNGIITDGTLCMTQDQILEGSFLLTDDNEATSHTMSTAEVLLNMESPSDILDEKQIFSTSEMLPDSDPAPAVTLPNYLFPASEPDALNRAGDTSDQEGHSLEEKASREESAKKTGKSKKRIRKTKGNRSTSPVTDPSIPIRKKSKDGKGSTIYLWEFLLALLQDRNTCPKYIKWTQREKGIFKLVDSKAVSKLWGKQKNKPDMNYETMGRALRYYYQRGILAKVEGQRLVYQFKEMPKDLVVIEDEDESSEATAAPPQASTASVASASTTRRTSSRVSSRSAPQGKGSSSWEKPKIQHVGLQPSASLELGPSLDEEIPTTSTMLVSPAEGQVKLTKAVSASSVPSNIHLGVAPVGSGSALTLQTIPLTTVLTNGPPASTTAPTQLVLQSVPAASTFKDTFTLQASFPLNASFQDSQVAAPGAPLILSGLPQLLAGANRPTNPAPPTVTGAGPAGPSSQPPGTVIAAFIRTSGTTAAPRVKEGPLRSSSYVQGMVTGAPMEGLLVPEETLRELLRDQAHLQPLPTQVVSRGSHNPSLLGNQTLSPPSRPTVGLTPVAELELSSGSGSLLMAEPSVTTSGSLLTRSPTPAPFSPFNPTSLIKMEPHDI
sequence,measurement,setting,value
GCCGAA,binding signal,ELK1,"1 fold enrichment (6-mer frequency, TF over GST control)"
same,binding signal,GABPA,"1.02 fold enrichment (6-mer frequency, TF over GST control)"
same,binding signal,ELF1,"1.01 fold enrichment (6-mer frequency, TF over GST control)"
same,binding signal,EHF,"1.03 fold enrichment (6-mer frequency, TF over GST control)"
same,binding signal,SPIB,"1.02 fold enrichment (6-mer frequency, TF over GST control)"
same,binding signal,ELK3,"1.06 fold enrichment (6-mer frequency, TF over GST control)"
same,binding signal,HSF1,"1.14 fold enrichment (6-mer frequency, TF over GST control)"
same,binding signal,SPIC,"1.09 fold enrichment (6-mer frequency, TF over GST control)"
same,binding signal,ELF4,"1.06 fold enrichment (6-mer frequency, TF over GST control)"
same,binding signal,ELF3,"1.02 fold enrichment (6-mer frequency, TF over GST control)"
same,binding signal,ERF,"1.05 fold enrichment (6-mer frequency, TF over GST control)"
same,binding signal,ETS2,"1.04 fold enrichment (6-mer frequency, TF over GST control)"
